Source: PubChem (National Center for Advancing Translational Sciences (NCATS))
Sampled rows, rich in hits. Any-hit rate of the full collection: about 3.1%.
TSHR antagonist: Antagonists of the Thyroid Stimulating Hormone Receptor: HTS campaign; AID 504810, 2011; 0.2% of 330,000 active; Thyrotropin receptor (Homo sapiens), P16473; TSHR-expressing cells, TSH-stimulated cAMP HTRF, 2 h; active compounds read low; activity change, negative = inhibition, % at 11.5 µM;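 active = activity change below a set negative limit, meaning inhibition stronger than a set level, cut at about -70% in these data; inconclusive = activity change between two set negative limits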; also: % is scaled to controls: 0 for no effect and ±100 for the full control effect
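TSHR-expressing cells were treated with compounds, then stimulated with TSH at EC80 (4nM final) for 2 hours at 37 deg C. Cellular cAMP was measured by HTRF competition between lysate cAMP and cAMP-d2 for a cryptate-labelled anti-cAMP antibody.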
PLK1 PBD block: qHTS for Inhibitors of PLK1-PDB (polo-like kinase 1 - polo-box domain): Primary Screen; Plk1 PBD binding of FITC phosphopeptide, fluorescence polarization; 2.8% of 360,000 active; Potency, µM, for the others: max response, negative = inhibition, usual class: inhibitors; AID 720504, 2013; Serine/threonine-protein kinase PLK1 (Homo sapiens), P53350; also: potency is read from the fitted curve at half-maximal effect; series mostly up to about 57 µM; % is scaled to controls: 0 for no effect and ±100 for the full control effect; nearly all actives have a fitted effect of over 65% in size
Vif-APOBEC3F blk: qHTS for Inhibitors of Vif-A3F Interactions: qHTS. HeLa A3F-eYFP + Vif (tagged APOBEC3F with the HIV-1 protein that degrades it), YFP fluorescence increase. Potency, µM (highest dose often 46.1 µM), inactives show at the highest dose activity, negative = active. 0.2% of 390,000 active. AID 602313, 2012; also: potency is read from the fitted curve at half-maximal effect; % of control where 0% means no effect; nearly all actives have a fitted effect of over 65% in size
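Fluorescence increase (Ex 488/Em 500-530) after overnight compound treatment at 37 deg C flags inhibition of Vif-driven A3F-eYFP loss in stable HeLa A3F-eYFP/Vif cells seeded overnight beforehand.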
Vif-A3G inh: qHTS for Inhibitors of Vif-A3G Interactions: qHTS; HeLa A3G-eYFP + Vif (tagged APOBEC3G with the HIV-1 protein that degrades it), YFP fluorescence, overnight; Potency, µM (series often up to 46.1 µM), for the others: at the highest dose activity, negative = active, usual class: inhibitors; 0.076% of 410,000 active; AID 602310, 2012; also: potency is read from the fitted curve at half-maximal effect; % is scaled to controls: 0 for no effect and ±100 for the full control effect; nearly all actives have a fitted effect of over 60% in size
Target sequence (Q9HC16 whole entry, looked up): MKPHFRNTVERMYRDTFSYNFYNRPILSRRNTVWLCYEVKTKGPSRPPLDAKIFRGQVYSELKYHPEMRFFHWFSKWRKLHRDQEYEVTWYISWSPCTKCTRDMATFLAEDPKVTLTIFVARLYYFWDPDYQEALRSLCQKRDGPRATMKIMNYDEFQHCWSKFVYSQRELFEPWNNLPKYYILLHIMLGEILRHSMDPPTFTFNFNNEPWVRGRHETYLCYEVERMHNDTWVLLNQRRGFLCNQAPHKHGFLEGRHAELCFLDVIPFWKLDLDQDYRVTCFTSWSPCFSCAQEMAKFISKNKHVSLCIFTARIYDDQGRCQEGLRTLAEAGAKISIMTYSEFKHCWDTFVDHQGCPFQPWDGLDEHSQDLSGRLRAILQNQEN
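HeLa cells stably expressing Vif and C-terminally eYFP-tagged A3G, seeded overnight at 37 deg C, then exposed to compound by pintool overnight at 37 deg C. Rise in yellow fluorescence (Ex 488/Em 500-530, Acumen) marks blocked Vif-driven A3G degradation.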
VDR inh: Inhibitors of the vitamin D receptor (VDR): qHTS; VDR-SRC2-3 peptide fluorescence polarization, 2 h; Potency, µM, without a hit: max response, negative = inhibition, hits mostly inhibitors; 0.93% of 400,000 active; Vitamin D3 receptor (Homo sapiens), P11473; also: potency is read from the fitted curve at half-maximal effect; % is scaled to controls: 0 for no effect and ±100 for the full control effect
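Two reagent solutions held at 4 deg C in the dark were dispensed, compounds pinned at 23 nl, and the mixture incubated 2 h at room temperature. Read-out: fluorescence polarization of VDR–SRC2-3 peptide binding.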
* = called active by the depositor; ? = inconclusive; · = no result shown. Unless noted, calls follow the shape of the dose curve; as a rule, active = well fitted curve in the direction sought with a large enough effect; inconclusive = small, poorly fitted or top-dose-only effect, or another doubt; inactive = no such curve, though single readings can be large; an effect the other way counts as inactive or inconclusive.

SMILES | TSHR antagonist | PLK1 PBD block | Vif-APOBEC3F blk | Vif-A3G inh | VDR inh
CCOC(=O)c1c(NC(=O)CC)sc(C(C)=O)c1C | 3 | 11µM* | 2% | -8% | -24%
CCOc1cc(/C=C/C(=O)O)ccc1OCCO | -7 | 27µM* | 3% | 3% | ?
OC1(c2cccc(F)c2)CCN(Cc2ccncc2)CC1 | 5 | -10% | 2% | 3% | -6%
Cc1ccc(SCCN2CCC(C(C)(C)C)CCC2=O)cc1 (configuration not stated) | 0 | -14% | 7% | 1% | -12%
O=C(O)c1cc(NC(=S)NC(=O)C(c2ccccc2)c2ccccc2)ccc1Cl | -14 | 67µM* | 7% | -7% | -1%
COc1ccc(SCC(Cc2ccccc2)N2CCN(CCc3ccccc3)CCC2=O)cc1 (configuration not stated) | · | · | · | 4% | -3%
CC(C)(C)C1CCc2c(sc(N)c2C(N)=O)C1 (configuration not stated) | -5 | ? | 1% | 2% | 79µM*
Cc1ccc(CNC(=O)CSc2ncc3c(n2)-c2ccc(Cl)cc2N(Cc2ccccc2)S3(=O)=O)cc1 | · | · | 6% | 1% | -3%
C(=C\c1ccnc2ccccc12)/c1cc2c3c(c1)CCCN3CCC2 | · | · | · | -6% | ·
COc1ccccc1CNc1nc(C)c(C(=O)N(C)C)s1 | -17 | 24µM* | -15% | -1% | ?
Oc1cccc(O)c1O | · | · | · | · | 79µM*
COc1ccc(-c2cnc3c(NC(C)=O)cc(-c4ccsc4)cn23)cc1OC | · | 24µM* | · | ? | ·
Cc1cc(F)ccc1NC(=O)CCc1c(C)nn(-c2ccc(N3CCCCC3)nn2)c1C | -18 | 21µM* | 3% | 0% | -28%
CCOc1ccccc1NC(=O)CSc1nc2nc(-c3cccs3)cc(C(F)(F)F)c2c(=O)[nH]1 | -17 | 21µM* | -1% | -11% | 3%
CCOCCn1ccc2c(OCC(=O)Nc3cccc([N+](=O)[O-])c3)cccc2c1=O | · | · | -1% | 0% | -10%
Cc1cccc(S(=O)(=O)NNC(=O)Cc2cccn2C)c1 | 11 | 27µM* | -3% | 2% | -16%
O=C(CSc1nnc(C2CCCCC2)n1Cc1ccccc1)NCc1ccco1 | 8 | 27µM* | -8% | 0% | ?
Fc1cccc(CNc2ncnc3ccc(-c4ccoc4)cc23)c1 | -16 | · | · | · | ·
N#Cc1ccccc1CN1C(=O)S/C(=C/c2cccn2-c2ccc(C(=O)O)cc2)C1=O | -8 | -21% | ? | -1% | -13%
Cc1nc2cnc(Oc3ccccc3)nc2n(Cc2cccs2)c1=O | · | · | · | · | -16%
CCCC(c1nnnn1Cc1cccs1)N1CCN(C2CCCC2)CC1 (configuration not stated) | 9 | 27µM* | -4% | 2% | -27%
CC(C)(C)c1ccc2c(c1)C(=O)c1ccccc1C2=O | -1 | 2% | ? | 0% | -23%
Cc1ccc(S(=O)(=O)Nc2c(O)ccc3ccccc23)cc1 | · | 6.7µM* | 0% | -9% | 32µM*
C=CCOC(=O)N[C@H](c1ccccc1)C(C(C)=O)C(C)=O | · | · | · | · | 11%
O=C1c2ccccc2CC1Sc1nnc(-c2ccccn2)o1 (configuration not stated) | -1 | 24µM* | -14% | -7% | ?
SMILES | TSHR antagonist | PLK1 PBD block | Vif-APOBEC3F blk | Vif-A3G inh | VDR inh
CCCCN1CCCC1C(=O)Nc1c(C)cc(C)cc1C (configuration not stated) | · | · | · | · | 0%
CN(C)S(=O)(=O)n1cc(/C=C(\NC(=O)c2ccccc2F)C(=O)N2CCOCC2)c2ccccc21 | -4 | 19µM* | 0% | 1% | ?
CCOC(=O)CSc1nc(C2CC2)cc(-c2ccc(Cl)cc2)c1C#N | -25 | 24µM* | -17% | 0% | -14%
CCC(=O)Nc1ccc(S(=O)(=O)NCc2cccn2Cc2cccc(C)c2)cc1 | · | · | 0% | -2% | 16%
COc1ccc(C(=O)/C=C/c2cc(C(=O)O)cc3c2OCOC3)c(O)c1 | -14 | -26% | 22% | -19% | ?
Cc1onc(-c2ccccc2)c1C(=O)NC(=S)Nc1sc2c(c1C#N)CCCC2 | -1 | 7.5µM* | -6% | -8% | ?
Fc1ccc(-c2nn3c(C4COc5ccccc5O4)nnc3s2)cc1 (configuration not stated) | -1 | 21µM* | -10% | 3% | ?
CCOC(=O)c1sc2nccc(N(C)C)c2c1N=CNOC | -14 | 15µM* | -1% | 1% | ?
Cc1ccc(NC(=O)CCS(=O)(=O)c2ccc(Br)cc2)nc1 | 2 | 12µM* | -17% | -6% | 50µM*
CCCCCCc1cc2cc(-c3nnc(-c4ccccc4OC)o3)c(=O)oc2cc1O | ? | -26% | ? | 13µM* | 0%
COc1cc(/C=C2/SC(=S)N(CC3CCCO3)C2=O)ccc1O (configuration not stated) | -11 | 46% | 32µM* | 5% | -8%
COc1ccc(NC(=O)Nc2ccccc2SC)c(OC)c1 | -11 | ? | 4% | -1% | -8%
Cc1cc(CC(C)C)n(-c2nc3ccccc3c(=O)n2OCC(N)=O)n1 | -3 | 21µM* | 0% | -3% | -15%
COc1ccc(Cl)cc1NC(=S)NCCN1CCOCC1 | 1 | -10% | 10% | 5% | -10%
COc1ccccc1N1CCN(C(=O)c2cnn(-c3cccc(Cl)c3)c2C2CCN(C(=O)OC(C)(C)C)CC2)CC1 | · | · | 7% | -5% | -2%
CCCN1CCC(=O)N(C(CSc2ccc(OC)cc2)c2ccccc2)CC1 (configuration not stated) | · | · | · | -1% | -21%
O=C(NCCc1csc(-c2ccccc2)n1)c1ccco1 | -6 | 11µM* | 1% | 5% | ?
CCc1ccc(NC(=O)COC(=O)c2ccccc2OCC(=O)N(C)C)cc1 | · | · | · | 1% | ·
O=C(O)c1ccc(N/N=C/c2ccc(-c3cccc(Cl)c3)o2)cc1 | -13 | ? | 3% | -25% | -5%
CC(C)(C=O)C1=CC(=O)c2ccccc2C1=O | -87* | 2.1µM* | 8% | -10% | 45µM*
Cn1c2cc([N+](=O)[O-])sc2c2cnn(Cc3ccccc3F)c(=O)c21 | -3 | · | · | · | ·
O=C1/C(=C\c2ccc(O)cc2)SC(=S)N1/N=C/c1ccc(O)cc1 | -6 | 53% | ? | -16% | -1%
O=C(O)c1[nH]c2ccccc2c1C(c1cc(Cl)cc([N+](=O)[O-])c1O)c1c(C(=O)O)[nH]c2ccccc12 | 12 | 7.5µM* | -10% | 1% | 79µM*
CO[C@@H]1c2cc(F)ccc2/C(=C\CCOC(=O)C/C=C/c2ccccc2)[C@H]1C | · | · | · | · | -6%
